Shown is part of a subset that was picked to be rich in the strongest signals.
Key:
Test in all cases: glycan array binding signal (z-score within array); higher = stronger binding
Settings in all cases: glycan notation: IUPAC condensed, linker removed
GalNAc6S(b1-4)GlcNAc = target: GalNAc6S(b1-4)GlcNAc
Method in brief: (§1)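 Glycan array data came from 3228 arrays in the Consortium for Functional Glycomics database, and only arrays with an available protein sequence were kept. Glycan names were put into IUPAC-condensed notation, and columns mapping to the same glycan were averaged. The binding signal is a within-array Z-score, averaged across arrays of one protein sequence run at different concentrations or buffers and across linkers. A negative Z-score can be read as non-binding.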

[1] = target: Glc(a1-4)Glc(a1-4)Glc(a1-4)Glc
Method in brief: as §1

[2] = target: Glc(a1-6)Glc(a1-6)Glc(a1-6)Glc
Method in brief: as §1

GlcA(b1-6)Gal = target: GlcA(b1-6)Gal
Method in brief: as §1

[3] = target: GlcNAc(b1-2)[GlcNAc(b1-4)]Man(a1-3)[GlcNAc(b1-4)][GlcNAc(b1-2)[GlcNAc(b1-6)]Man(a1-6)]Man(b1-4)GlcNAc(b1-4)[Fuc(a1-6)]GlcNAc
Method in brief: as §1

[4] = target: GlcNAc(b1-3)Gal(b1-4)GlcNAc(b1-2)Man(a1-3)[GlcNAc(b1-3)Gal(b1-4)GlcNAc(b1-2)Man(a1-6)]Man(b1-4)GlcNAc(b1-4)GlcNAc
Method in brief: as §1

[5] = target: GlcNAc(b1-3)Gal(b1-4)GlcNAc(b1-3)Gal(b1-4)GlcNAc(b1-2)Man(a1-3)[GlcNAc(b1-3)Gal(b1-4)GlcNAc(b1-3)Gal(b1-4)GlcNAc(b1-2)Man(a1-6)]Man(b1-4)GlcNAc(b1-4)GlcNAc
Method in brief: as §1

[6] = target: GlcNAc(b1-3)Gal(b1-4)GlcNAc(b1-3)Gal(b1-4)GlcNAc(b1-2)[GlcNAc(b1-3)Gal(b1-4)GlcNAc(b1-3)Gal(b1-4)GlcNAc(b1-6)]Man(a1-6)[GlcNAc(b1-3)Gal(b1-4)GlcNAc(b1-3)Gal(b1-4)GlcNAc(b1-2)Man(a1-3)]Man(b1-4)GlcNAc(b1-4)[Fuc(a1-6)]GlcNAc
Method in brief: as §1

[7] = target: GlcNAc(b1-3)Gal(b1-4)GlcNAc(b1-3)Gal(b1-4)GlcNAc(b1-3)Gal(b1-4)GlcNAc(b1-2)Man(a1-3)[GlcNAc(b1-3)Gal(b1-4)GlcNAc(b1-3)Gal(b1-4)GlcNAc(b1-3)Gal(b1-4)GlcNAc(b1-2)Man(a1-6)]Man(b1-4)GlcNAc(b1-4)[Fuc(a1-6)]GlcNAc
Method in brief: as §1

[8] = target: GlcNAc(b1-3)Gal(b1-4)GlcNAc(b1-3)Gal(b1-4)GlcNAc(b1-3)Gal(b1-4)GlcNAc(b1-2)[GlcNAc(b1-3)Gal(b1-4)GlcNAc(b1-3)Gal(b1-4)GlcNAc(b1-3)Gal(b1-4)GlcNAc(b1-6)]Man(a1-6)[GlcNAc(b1-3)Gal(b1-4)GlcNAc(b1-3)Gal(b1-4)GlcNAc(b1-3)Gal(b1-4)GlcNAc(b1-2)Man(a1-3)]Man(b1-4)GlcNAc(b1-4)[Fuc(a1-6)]GlcNAc
Method in brief: as §1

[9] = target: Man(a1-2)Man(a1-6)[Man(a1-3)]Man(a1-6)[Man(a1-2)Man(a1-2)Man(a1-3)]Man
Method in brief: as §1

[10] = target: Neu5Ac(a2-3)Gal(b1-3)[Fuc(a1-4)]GlcNAc(b1-3)Gal(b1-4)[Fuc(a1-3)]GlcNAc
Method in brief: as §1

[11] = target: Neu5Ac(a2-3)Gal(b1-3)[Neu5Ac(a2-6)]GalNAc
Method in brief: as §1

[12] = target: Neu5Ac(a2-3)Gal(b1-4)GlcNAc(b1-2)Man(a1-3)[GlcNAc(b1-2)Man(b1-4)GlcNAc(b1-2)Man(a1-6)]Man(b1-4)GlcNAc(b1-4)GlcNAc
Method in brief: as §1

[13] = target: Neu5Ac(a2-3)Gal(b1-4)GlcNAc(b1-3)Gal(b1-4)GlcNAc
Method in brief: as §1

[14] = target: Neu5Ac(a2-3)Gal(b1-4)GlcNAc(b1-3)Gal(b1-4)GlcNAc(b1-3)Gal(b1-4)GlcNAc(b1-2)Man(a1-3)[Neu5Ac(a2-3)Gal(b1-4)GlcNAc(b1-3)Gal(b1-4)GlcNAc(b1-3)Gal(b1-4)GlcNAc(b1-2)Man(a1-6)]GalNAc
Method in brief: as §1

[15] = target: Neu5Ac(a2-3)Gal(b1-4)GlcNAc(b1-6)[Gal(b1-3)]GalNAc
Method in brief: as §1

[16] = target: Neu5Ac(a2-3)Gal(b1-4)[Fuc(a1-3)]GlcNAc(b1-3)GalNAc
Method in brief: as §1

[17] = target: Neu5Ac(a2-3)[GalNAc(b1-4)]Gal(b1-4)GlcNAc
Method in brief: as §1

[18] = target: Neu5Ac(a2-6)Gal(b1-4)GlcNAc(b1-2)Man(a1-3)[GlcNAc(b1-2)Man(b1-4)GlcNAc(b1-2)Man(a1-6)]Man(b1-4)GlcNAc(b1-4)GlcNAc
Method in brief: as §1

[19] = target: Neu5Ac(a2-6)Gal(b1-4)GlcNAc(b1-2)Man(a1-3)[Neu5Ac(a2-6)Gal(b1-4)GlcNAc(b1-2)Man(a1-6)]Man(b1-4)GlcNAc(b1-4)GlcNAc
Method in brief: as §1

[20] = target: Neu5Ac(a2-6)Gal(b1-4)GlcNAc(b1-2)Man(a1-3)[Neu5Ac(a2-6)Gal(b1-4)GlcNAc(b1-2)Man(a1-6)]Man(b1-4)GlcNAc(b1-4)[Fuc(a1-6)]GlcNAc
Method in brief: as §1

[21] = target: Neu5Ac(a2-6)Gal(b1-4)GlcNAc(b1-3)Gal(b1-4)GlcNAc(b1-3)Gal(b1-4)GlcNAc(b1-2)Man(a1-3)[Neu5Ac(a2-6)Gal(b1-4)GlcNAc(b1-3)Gal(b1-4)GlcNAc(b1-3)Gal(b1-4)GlcNAc(b1-2)Man(a1-6)]GalNAc
Method in brief: as §1

[22] = target: Neu5Ac(a2-6)GalNAc(b1-4)GlcNAc6S
Method in brief: as §1

[23] = target: Neu5Ac(a2-8)Neu5Ac(a2-8)Neu5Ac(a2-3)[Gal(b1-3)GalNAc(b1-4)]Gal(b1-4)Glc
Method in brief: as §1

[24] = target: Neu5Ac9Ac(a2-6)Gal(b1-4)GlcNAc
Method in brief: as §1

B1: BabA (Helicobacter pylori), O52269_HELPY (protein)
chain: AEDDGFYMSAGYQIGEAAQMVKNTKGIQELSDNYENLSNLLTRYSTLNTLIKLSADPSAVNAARENLGASAKNLIGDTKNSPAYQAVLLAINAAVGFWNVVGYVTQCGGNANGQKSTSSTTIFNNEPGYRSTSITCSLNGHMPGYYGPMSIENFKKLNEAYQILQTALKNGLPALKENNGTVNVTYSYTCSGEGNDNCSLQTTGVTNQNNGTKTETQTIDGKSVTTTISSKVVDSQ
Q: For B1, which “glycan array binding signal (z-score)” value (GalNAc6S(b1-4)GlcNAc) is on record?
A: The value was -0.764.

Q: And the “glycan array binding signal (z-score)” value [1]?
A: Its value is 0.344.

Q: And the “glycan array binding signal (z-score)” value [2]?
A: The value was 0.59.

Q: And the “glycan array binding signal (z-score)” value (GlcA(b1-6)Gal)?
A: Its value is -0.267.

Q: And the “glycan array binding signal (z-score)” value [3]?
A: The value was -0.373.

Q: And the “glycan array binding signal (z-score)” value [4]?
A: The value was 0.363.

Q: And the “glycan array binding signal (z-score)” value [5]?
A: The value was 4.69.

Q: What about the “glycan array binding signal (z-score)” value [6] of the same binder?
A: Its value is 3.66.

Q: What about the “glycan array binding signal (z-score)” value [7] of the same binder?
A: The value was 2.94.

Q: What about the “glycan array binding signal (z-score)” value [8] of the same binder?
A: Its value is 2.92.

Q: And the “glycan array binding signal (z-score)” value [9]?
A: The value was -0.83.

Q: And the “glycan array binding signal (z-score)” value [10]?
A: The value was 0.749.

Q: What about the “glycan array binding signal (z-score)” value [11] of the same binder?
A: Its value is 0.266.

Q: And the “glycan array binding signal (z-score)” value [12]?
A: Its value is -1.52.

Q: And the “glycan array binding signal (z-score)” value [13]?
A: Its value is -0.291.

Q: And the “glycan array binding signal (z-score)” value [14]?
A: The value was 9.34.

Q: And the “glycan array binding signal (z-score)” value [15]?
A: Its value is 1.93.

Q: And the “glycan array binding signal (z-score)” value [16]?
A: The value was 0.626.

Q: What about the “glycan array binding signal (z-score)” value [17] of the same binder?
A: The value was -0.627.

Q: And the “glycan array binding signal (z-score)” value [18]?
A: The value was -0.829.

Q: What about the “glycan array binding signal (z-score)” value [19] of the same binder?
A: Its value is -0.571.

Q: What about the “glycan array binding signal (z-score)” value [20] of the same binder?
A: Its value is 1.19.

Q: And the “glycan array binding signal (z-score)” value [21]?
A: The value was 5.39.

Q: What about the “glycan array binding signal (z-score)” value [22] of the same binder?
A: Its value is -0.637.

Q: And the “glycan array binding signal (z-score)” value [23]?
A: The value was 0.344.

Q: What about the “glycan array binding signal (z-score)” value [24] of the same binder?
A: Its value is -0.224.
